Experimental data taken from the supplement of paper PMC6555819.

Key:
Test in all cases: PBM binding z-score (relative to random genomic background probes); higher = stronger binding; sequences stand for … in GC…GCGATTGACAGCGTAGAATGAAGG
[1] = tested on: PPARg:RXRa DBDmut IVT, anti-RXR (DBD mutation: RXRa K156A/R161A, NR concentration 270 nM, RXRa partner concentration 90 nM)
Summary of the method: (§1)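 Binding buffer was PBS pH 7.4 with 2% milk, 0.02% Triton X-100, 1 mM DTT, 0.2 mg/mL BSA and 0.4 mg/ml salmon testes DNA. In it, ligand-free nuclear receptor dimers were incubated 1 h on custom Agilent 4×180K protein-binding microarrays carrying double-stranded probes. Antibodies against each partner (one per run) detected binding, and z-scores were calculated against random background probes after regression normalization of scanned fluorescence.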

[2] = tested on: PPARg:RXRa IVT, anti-PPARg (NR concentration 270 nM, RXRa partner concentration 90 nM)
Summary of the method: as §1

[3] = tested on: PPARg DBDmut:RXRa IVT, anti-PPARg (DBD mutation: PPARg1 K132A/R137A, NR concentration 270 nM, RXRa partner concentration 90 nM)
Summary of the method: as §1

[4] = tested on: PPARg DBDmut IVT, anti-PPARg (DBD mutation: PPARg1 K132A/R137A, NR concentration 270 nM)
Summary of the method: as §1

[5] = tested on: PPARg homodimer (NR concentration 180 nM)
Summary of the method: as §1

[6] = tested on: PXR:RXRa (NR concentration 270 nM, RXRa partner concentration 90 nM)
Summary of the method: as §1

[7] = tested on: PXR homodimer (NR concentration 270 nM)
Summary of the method: as §1

[8] = tested on: RARa:RXR (NR concentration 270 nM, RXRa partner concentration 90 nM)
Summary of the method: as §1

[9] = tested on: RARa homodimer (NR concentration 270 nM)
Summary of the method: as §1

[10] = tested on: RARb:RXRa (NR concentration 270 nM, RXRa partner concentration 90 nM)
Summary of the method: as §1

Row | Sequence | PBM binding z-score [1] | PBM binding z-score [2] | PBM binding z-score [3] | PBM binding z-score [4] | PBM binding z-score [5] | PBM binding z-score [6] | PBM binding z-score [7] | PBM binding z-score [8] | PBM binding z-score [9] | PBM binding z-score [10]
1 | TCATATAGGTAAAAAGTGAAAGTCGGTGTGGTAA | 4.48 | 2.54 | 1 | 0.168 | 0.986 | 0.581 | 0.658 | 0.666 | 0.947 | 0.366
2 | GCTATTAGTTGAAAGGGCGACCGAATGATTCTCG | 0.652 | -0.0504 | -0.223 | -0.65 | 0.251 | -0.1 | -0.523 | 0.097 | -0.0879 | 0.699
3 | TCATATAGGAAAAGGTGAAAGTCGAACGATATGA | 1.88 | 1.52 | 1.28 | 0.696 | 0.985 | 0.902 | -0.139 | 1.54 | 0.581 | 1.93
4 | TTACCAAGGTGAGCTGAGGTCGTTGAGCCAACTC | 0.949 | 1.75 | -0.809 | -0.728 | -0.0553 | 5.03 | 0.369 | 2.08 | -0.816 | 1.76
5 | TCATATAGGTAAAAGGTTAAAGTCGGTGTGGTAA | 4.98 | 5.34 | 1.14 | 1.22 | 2.21 | 3.01 | 1.15 | 4.32 | 2.65 | 2.64
6 | AGTCAAAGTTCGCTAGGTAACGTAAGATTCAGCT | 0.109 | 1.13 | 0.0923 | 0.244 | 0.129 | 0.563 | 0.141 | 0.661 | 0.175 | 2
7 | CCGACTAGGGCAAGGTTACCATAACGCACAGCCA | 4.54 | 4.32 | -0.62 | -0.559 | 1.27 | 0.169 | -0.069 | 0.801 | 0.218 | 1.91
8 | CAAACTAGGTCACCGGAGGGTCAAAGTCCGCATG | 8.31 | 8.77 | 2.75 | 0.546 | 4.78 | 5.16 | 0.605 | 6.42 | 1.73 | 4.89
9 | TCTATTAGTTGAAGGGCAAGCGACGAGTCCGTTT | 2.2 | 0.635 | 0.42 | 0.671 | 0.728 | 0.841 | 0.859 | 0.478 | 0.687 | 1.53
10 | GCTAGATGGTCAGTAAAAGGTCACACACCGGTCG | 0.38 | 2.57 | 0.624 | -0.0918 | 3.76 | 4.83 | 0.89 | 5.65 | 2.5 | 4.43
11 | ACTAGCAGGCCACGGGTCACTCAAGATTAGTCCG | 1.77 | 3.02 | 0.251 | -0.351 | 0.555 | 1.52 | -0.598 | 2.05 | -0.386 | 2.17
12 | GGTCGGAGGACAAGGTCAGAGCTTTGTCCGTAGA | 0.195 | 1.61 | -0.429 | -1.06 | 1.09 | 1.63 | 0.0611 | 1.82 | -0.267 | 3.62
13 | CGAACCAGGTCATTGACAGGACAGTGAATAGTAA | 4.92 | 5.01 | 0.122 | 0.405 | 1.32 | 2.53 | 0.75 | 2.92 | 0.518 | 3.58
14 | GCTTGCAGGCCATTTGGGTCACTCAATGACGGGC | 3.07 | 3.01 | -0.212 | -0.514 | 0.237 | 0.662 | 0.0952 | 1.09 | -0.792 | 1.76
15 | ACTATTAGTTGAGACCAGGGCAACCGATAGGTTG | 0.0901 | 0.557 | 0.284 | 0.911 | -0.00507 | 0.204 | 0.236 | 0.191 | 0.419 | 0.628
16 | ATCTCTAGGTACGACTCAGTTCAGTGAAGAACGC | 0.59 | 0.456 | 0.443 | 1.02 | 0.793 | 1.4 | 1.82 | 0.363 | 1.28 | 0.504
17 | TCTTGTTGATCAAGCAGGTTAAGAAAGCCTGAGT | 1.34 | 0.182 | -0.406 | 0.392 | 0.2 | 0.29 | 0.159 | 0.176 | -0.0111 | 0.317
18 | TCGAGTAGGTTAGGGGCAATCAGAATGGCGTCGA | 2.08 | 1.37 | -0.745 | -0.163 | 1.06 | 0.437 | 0.0887 | 0.347 | -0.176 | 1.19
19 | TCGAGTAGGGTAGTCGGGGCATTCAGCCAACATA | 1.33 | 0.997 | -1.17 | -0.743 | 0.299 | -0.12 | -0.394 | -0.233 | -0.527 | 0.0213
